Sampled rows, rich in hits. Any-hit rate of the full collection: about 3.7%.
BoNT A protease = BoNT/A light chain protease inhibitors, primary screen, biochemical, flow cytometry, MLPCN library; Botulinum neurotoxin type A light chain protease (Clostridium botulinum A str. ATCC 3502); multiplex microsphere protease substrate cleavage; inhibition, % at 10 µM; hit rate 0.17% among 360,000
BoNT-F LC inh = BoNT/F light chain protease inhibitors, primary screen, biochemical, flow cytometry, MLPCN library; Botulinum neurotoxin type F light chain protease (Clostridium botulinum); Multiplex microsphere protease cleavage assay; inhibition, % at 10 µM; hit rate 0.22% among 360,000; AID 588497, 2011; in the data active = inhibition above about 35%, passing the limit was not always enough; inconclusive = no clear call, values can overlap the other calls
Vc quorum ag = inducers of Vibrio cholerae quorum light production without autoinducers, primary screen, BH1578 luxS cqsA deficient, single point; activation, % at 18.7 µM; hit rate 0.16% among 350,000; V. cholerae BH1578 lux reporter, luminescence, 6 h; in the data active = activation mostly above about 9.7%, no sharp cut-off; inconclusive = no clear call, values can overlap the other calls; inactive = mostly below about 3.7%
Anthrax LF prot = Bacillus anthracis LF protease inhibitors, primary screen, biochemical, multiplex microsphere, MLPCN library; multiplex microsphere protease cleavage assay; AID 588501, 2011; Lethal factor (Bacillus anthracis), P15917; inhibition, % at 10 µM; hit rate 0.12% among 360,000
BJeLR lethal = MLPCN primary cell-based screen for lethality selective to Ras in HRASV12 cells | BJeLR (HRASV12) viability, CellTiter-Glo ATP luminescence, 48 h | inhibition, % (test concentration not listed) | hit rate 0.17% among 300,000; in the data active = inhibition above about 50%; inconclusive = no clear call, values can overlap the other calls
Autofluor counter = flagged as autofluorescent in microsphere protease counterscreen; compound autofluorescence counterscreen, microsphere flow cytometry; active compounds read high; hit rate 3.1% among 360,000; fluorescence intensity (test concentration not listed); in the data active = fluorescence intensity above about 16000; inconclusive = no clear call, values can overlap the other calls
Hits are given with their value; – = inactive; ? = inconclusive; · = no result given. Cut-off read from the data, not from the text of the source, unless noted: active = inhibition above about 30%; inconclusive = no clear call, values can overlap the other calls; inactive = below that.

SMILES	BoNT A protease	BoNT-F LC inh	Vc quorum ag	Anthrax LF prot	BJeLR lethal	Autofluor counter
Cc1ccc(-n2ncc3c(NCc4ccccn4)ncnc32)c(C)c1	–	–	–	–	–	–
Cc1ccc(S(=O)(=O)Nc2nsc(N)n2)cc1	–	–	–	–	–	17173
C=CCn1c(Sc2nc(C)cs2)nc2c1c(=O)[nH]c(=O)n2C	–	–	–	–	–	23702
Cc1ccc(-n2c([S-])c(C(=O)Nc3ccc(OC(F)F)cc3)[n+]3ccc(C(=O)NCCO)cc23)cc1C	50.9	–	–	–	–	–
COc1ccc(CNc2nc3c(c(=O)n(Cc4ccc(Cl)cc4)c(=O)n3C)n2C)cc1	–	–	–	–	–	16319
CCCn1nnnc1NCc1cccc(OC)c1OCC	–	–	–	–	–	–
CC1(C)CC(=O)c2c(O)cc(OCc3ccc([N+](=O)[O-])cc3)cc2O1	?	–	–	–	–	24979
COc1ccc(CN2CC(C(=O)NCCc3ccc(C)cc3)CC2=O)cc1 (stereo not given)	–	–	–	–	–	20337
COc1ccc(-c2cc(-c3cc(F)ccc3O)[nH]n2)cc1OC	?	–	–	–	–	22604
CCOC(=O)c1cnc(-n2nc(C)cc2C)nc1NCc1ccccc1	–	–	·	–	–	?
CN(C)C(=O)c1cccc(-c2cnc3c(NC=O)cc(-c4ccc(N(C)C)cc4)cn23)c1	–	–	–	–	·	–
Cc1c(N=Cc2ccncc2)c(=O)n(-c2ccccc2)n1C	–	–	–	–	–	–
COCCn1c(SCC(=O)N(C(C)C)C(C)C)nnc1-c1cc2ccccc2cc1O	?	–	–	–	–	23496
CC1(C)CC(NC(=O)C23CCC(C)(C(=O)C2)C3(C)C)CC(C)(C)N1 (stereo not given)	–	–	–	–	–	21112
Cc1cc(C2=NNC(=NC3CC3)SC2)c(C)n1Cc1ccco1	–	–	–	–	·	–
CC(C)(C)OC(=O)NCCCCCc1nnc(SCc2c(F)cccc2Cl)o1	–	58.7	–	?	–	–
COc1ccc(COC(=O)CCCN=C2NS(=O)(=O)c3ccccc32)cc1F	–	–	–	–	·	–
Cn1ccc2c(-c3ccc(C(F)(F)F)cc3)cc3c(c21)C1CCC3O1 (stereo not given)	–	–	·	–	·	–
CSc1nc2ccc(Nc3nc(N4CCOCC4)nc(N4CCOCC4)n3)cc2s1	–	–	–	–	·	23477
Cc1cc(NC(=O)c2noc3c2CCCC3)no1	–	–	–	–	–	21619
CCCCN(C)c1c(C)nc2ccc(C(=O)NCCOc3ccc(OC)cc3)cn12	–	–	–	–	·	–
C=CCOc1cccn2c(N(C=O)Cc3ccccc3)c(CC)nc12	–	–	–	–	·	–
CCC(CC)COC(=O)C(C#N)c1nc2ccccc2nc1N1CCN(CC)CC1 (stereo not given)	–	–	–	–	–	21646
O=C(/C=C/[C@H]1O[C@@H](n2ccc(=O)[nH]c2=O)[C@H](O)[C@@H]1O)NC(c1ccccc1)c1ccccc1	–	–	·	–	·	–
COC(=O)[C@]12CCCCC=C1N(Cc1ccco1)C(=O)[C@H](CC(=O)NCCc1ccccc1OC)C2	–	–	·	–	·	–
SMILES	BoNT A protease	BoNT-F LC inh	Vc quorum ag	Anthrax LF prot	BJeLR lethal	Autofluor counter
COc1ccc(-c2cc(CCCC(=O)N3CCN(c4ccc(OC)cc4)CC3)no2)cc1	–	–	–	–	–	–
Cc1cccnc1NC(=O)Nc1cccs1	?	–	–	–	–	22281
CCN(CC)CCNC(=O)Cc1nn(CC)c(=O)c2ccccc12	–	–	–	–	–	–
CON/C=C(\C=Nc1ccc(Cl)cc1)c1ncc(C(F)(F)F)cc1Cl	–	–	–	–	–	23332
CC(=O)c1c(C(C)=O)c(C)n(-c2ccc(O)cc2)c1C	–	–	–	–	–	21526
Cc1onc(-c2ccccc2Cl)c1C(=O)N1CC(C)OC(C)C1 (stereo not given)	?	–	–	–	–	23411
O=C(Oc1ccc2c(=O)c(Oc3ccc4ccccc4c3)coc2c1)c1cncc(Br)c1	–	36	–	–	–	–
CC1(C(=O)NS(=O)(=O)C2CC2)CCN(C(=O)CSc2ccccc2)C1 (stereo not given)	–	–	–	–	·	–

Compound activity (PubChem BioAssay)
